Source: PubChem
Sampled rows, rich in hits. Any-hit rate of the full collection: about 3.6%.
Autofluor counter: compound fluorescence in toxin protease inhibitor counterscreen; compound autofluorescence counterscreen, microsphere flow cytometry; hits give high values; AID 624483; fluorescence intensity (test concentration not listed); 3.1% of 360,000 active; in the data active means fluorescence intensity above about 16000; inconclusive means no clear call, values can overlap the other calls
SARS 3CLpro inh: SARS-CoV 3CLpro protease inhibition; recombinant SARS-CoV 3CLpro, quenched FRET peptide cleavage; inhibition, % at 6 µM; 0.14% of 290,000 active; AID 1706; P0C6X7; in the data active means inhibition above about 12%
BoNT A protease: BoNT A light chain protease inhibition; multiplex microsphere protease substrate cleavage, flow cytometry; inhibition, % at 10 µM; 0.17% of 360,000 active; further: plate controls were buffer without enzyme for full effect and enzyme alone for no effect
Anthrax LF inh2: blocks Bacillus anthracis lethal factor protease. multiplex microsphere protease cleavage assay, LF. inhibition, % at 10 µM. 0.12% of 360,000 active. AID 588501; further: plate controls were buffer without enzyme for full effect and enzyme alone for no effect
BoNT-F LC inh: blocks Botulinum neurotoxin F light chain protease; Multiplex microsphere protease cleavage assay, flow cytometry; inhibition, % at 10 µM; 0.22% of 360,000 active; in the data active means inhibition above about 35%, passing the limit was not always enough; inconclusive means no clear call, values can overlap the other calls; further: plate controls were buffer without enzyme for full effect and enzyme alone for no effect
BJeLR viability: kills HRASV12-expressing BJeLR cells; inhibition, % (concentration not given with the values); AID 1554; BJeLR (HRASV12) viability, CellTiter-Glo ATP luminescence, 48 h; 0.17% of 300,000 active; in the data active means inhibition above about 50%; inconclusive means no clear call, values can overlap the other calls
* = called active by the depositor. Unless noted, no stated cut-off is given here; in the data, active means inhibition above about 30%; inconclusive means no clear call, values can overlap the other calls; inactive means below that.

Screening COc1ccc(N2C(=O)CCC2=O)cc1 returned Autofluor counter 20610*, SARS 3CLpro inh -3.4, BoNT A protease inconclusive, Anthrax LF inh2 -2.0, BoNT-F LC inh 4.6 and BJeLR viability 1.4.
For CC1CCCN(C/C=C/c2ccccc2[N+](=O)[O-])C1 (stereo unspecified) the results were Autofluor counter 20230*, SARS 3CLpro inh 3.5, BoNT A protease 1.4, Anthrax LF inh2 -4.0, BoNT-F LC inh -0.4 and BJeLR viability 5.4.
For Cc1ccc(-c2n[nH]c(=S)n2Cc2ccccc2)cc1 the results were Autofluor counter 22893*, SARS 3CLpro inh 3.2, BoNT A protease inconclusive, Anthrax LF inh2 -1.1, BoNT-F LC inh 2.6 and BJeLR viability -1.2.
For Cc1cc(Nc2ccc(Cl)cc2)nc(N)n1 the results were Autofluor counter 21661*, SARS 3CLpro inh -0.6, BoNT A protease 1.2, Anthrax LF inh2 -3.6, BoNT-F LC inh 0.4 and BJeLR viability -0.3.
`CCCc1nc2oc3c(NCC4CCCO4)ncnc3c2c2c1COC(C)(C)C2` (stereo unspecified) gave Autofluor counter 22258*, SARS 3CLpro inh -6.4, BoNT A protease 0.7, Anthrax LF inh2 1.4, BoNT-F LC inh -0.4 and BJeLR viability -9.9.
Screening CCn1c(-c2cc(-c3cccc(OC)c3)nc3ccccc23)n[nH]c1=S returned Autofluor counter 19974*, SARS 3CLpro inh -0.9, BoNT A protease 2.0, Anthrax LF inh2 -3.9, BoNT-F LC inh 1.9 and BJeLR viability -0.1.
O=C(c1cccc(F)c1)N1CCN(c2cc(N3CCCCC3)c(F)cc2[N+](=O)[O-])CC1 was read as Autofluor counter 20200*, SARS 3CLpro inh 0.1, BoNT A protease 2.6, Anthrax LF inh2 0.7, BoNT-F LC inh 0.6 and BJeLR viability 0.7.
C=C(C)Cn1c(C2CC(=O)N(Cc3ccccc3)C2)nc2ccccc21 (stereo unspecified) was read as Autofluor counter 5104, BoNT A protease 0.5, Anthrax LF inh2 -3.5, BoNT-F LC inh -4.1 and BJeLR viability -7.2.
Screening COc1ccccc1-n1nnnc1SCC(=O)Nc1ccccc1 returned Autofluor counter 3478, SARS 3CLpro inh 2.6, BoNT A protease 0.2, Anthrax LF inh2 -8.7, BoNT-F LC inh -19.3 and BJeLR viability -19.2.
`Cc1cc(Cl)c(S(=O)(=O)Nc2ccc3c(c2)OCCO3)cc1OCC(=O)NC1CCCCC1` gave Autofluor counter 19863*, SARS 3CLpro inh 1.9, BoNT A protease inconclusive, Anthrax LF inh2 -2.9, BoNT-F LC inh 1.0 and BJeLR viability -6.2.
COc1ccc(NC(=O)CCc2ccccc2)cc1NC(=O)c1ccco1 was read as Autofluor counter 19700*, SARS 3CLpro inh -2.7, BoNT A protease -0.9, Anthrax LF inh2 -3.3, BoNT-F LC inh -4.5 and BJeLR viability -2.0.
For CCCCN(CCCC)C1=Nc2ccccc2N/C1=C(/C#N)C(=O)OCC the results were Autofluor counter 2940, SARS 3CLpro inh -2.1, BoNT A protease 64.8*, Anthrax LF inh2 40.1*, BoNT-F LC inh 33.6 and BJeLR viability 2.9.
COc1ccc2oc(C(=O)CCC(=O)O)c(N)c2c1 was read as Autofluor counter 6091, SARS 3CLpro inh -4.9, BoNT A protease -0.8, Anthrax LF inh2 3.6, BoNT-F LC inh -11.1 and BJeLR viability -6.8.
For CCCCOc1ccc(C(=O)N2CCCC2)cc1 the results were Autofluor counter 16482*, SARS 3CLpro inh 0.0, BoNT A protease inconclusive, Anthrax LF inh2 -0.3, BoNT-F LC inh -0.8 and BJeLR viability -4.6.
Screening CC(=O)N(CCC(c1ccccc1)c1ccco1)Cc1cccs1 (stereo unspecified) returned Autofluor counter 4723, SARS 3CLpro inh -7.3, BoNT A protease 0.2, Anthrax LF inh2 -0.3, BoNT-F LC inh -4.7 and BJeLR viability -1.0.
For Cc1cnc(=O)[nH]c1SCc1cccc(C(F)(F)F)c1 the results were Autofluor counter 5325, SARS 3CLpro inh -2.4, BoNT A protease 2.4, Anthrax LF inh2 5.3, BoNT-F LC inh 13.4 and BJeLR viability -8.0.
CC1CCCCC1NC(=O)CCCn1c(=S)[nH]c2ccccc2c1=O (stereo unspecified) was read as Autofluor counter 3115, SARS 3CLpro inh 0.4, BoNT A protease -0.2, Anthrax LF inh2 0.8, BoNT-F LC inh -0.3 and BJeLR viability -8.1.
`O=C(COc1ccccc1[N+](=O)[O-])N(Cc1ccco1)C1CCS(=O)(=O)C1` (stereo unspecified) gave Autofluor counter 5305, SARS 3CLpro inh 2.2, BoNT A protease 2.7, Anthrax LF inh2 -0.1, BoNT-F LC inh 7.8 and BJeLR viability 13.6.
Cc1csc(NC(=O)c2ccc(Br)s2)n1 was read as Autofluor counter 5758, SARS 3CLpro inh -7.2, BoNT A protease 0.1, Anthrax LF inh2 -2.3, BoNT-F LC inh -3.4 and BJeLR viability 1.0.
`Clc1ccccc1Nc1c2c(nc3ncnn13)CCC2` gave Autofluor counter 21040*, SARS 3CLpro inh -5.5, BoNT A protease 4.6, Anthrax LF inh2 -13.1, BoNT-F LC inh 5.0 and BJeLR viability 1.7.
`O=C(Nc1ccc(C(F)(F)F)cc1)c1cccnc1N1CCOCC1` gave Autofluor counter 21885*, SARS 3CLpro inh -1.8, BoNT A protease inconclusive, Anthrax LF inh2 1.6, BoNT-F LC inh 5.0 and BJeLR viability -7.8.
Screening COc1ccc(/C=C/c2cc(-c3ccc(C)cc3)o[n+]2C)cc1 returned Autofluor counter 11045, SARS 3CLpro inh 0.1, BoNT A protease 7.6, Anthrax LF inh2 8.0, BoNT-F LC inh 6.0 and BJeLR viability 63.0*.
Cc1cn([C@H]2C[C@H](O)[C@@H](CNC(=O)c3ccccn3)O2)c(=O)[nH]c1=O was read as Autofluor counter 4008, BoNT A protease -0.3, Anthrax LF inh2 0.4 and BoNT-F LC inh -2.9.
O=C(O)CCc1nn2c3ccccc3n(CCN3CCCCC3)c2nc1=O was read as Autofluor counter 17537*, SARS 3CLpro inh -3.1, BoNT A protease -3.5, Anthrax LF inh2 -0.4, BoNT-F LC inh -6.1 and BJeLR viability 2.0.
`COCCNC(=O)COc1cc(=O)n(C)c2ccccc12` gave Autofluor counter 16570*, SARS 3CLpro inh 2.0, BoNT A protease -0.1, Anthrax LF inh2 -1.2, BoNT-F LC inh -4.1 and BJeLR viability 12.8.
Screening O=C1c2ccccc2C(=O)N1Cc1nc(-c2ccncc2)no1 returned Autofluor counter 7753, SARS 3CLpro inh -5.0, BoNT A protease -0.4, Anthrax LF inh2 -1.1, BoNT-F LC inh 0.7 and BJeLR viability -6.5.
COc1ccc(C(=O)NNC(=O)Cc2nc3nc(C)cc(C)n3n2)cc1 was read as Autofluor counter 4277, SARS 3CLpro inh -5.7, BoNT A protease -1.6, Anthrax LF inh2 -2.7, BoNT-F LC inh -0.5 and BJeLR viability -0.2.
For CC(=O)Oc1ccc(-c2cccc(C(=O)NCCO)c2)cc1 the results were Autofluor counter 2077, SARS 3CLpro inh -1.4, BoNT A protease -0.1, Anthrax LF inh2 -2.8, BoNT-F LC inh -0.8 and BJeLR viability -0.7.
